Tg IFNy HTS: blocks Toxoplasma gondii growth in the presence of IFN-gamma. Toxoplasma gondii growth in IFN-gamma-treated host cells; stronger effect = lower value. activity change, negative = inhibition, % (test concentration not listed). 69,000 tested, 3.8% active. AID 1259416; in the data active means activity change below about -70%, passing the limit was not always enough;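 further: host cells are HeLa cells infected with Toxoplasma gondii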
* hit, by the source's call; ! = not active in a repeat. The full list was thinned out, with hits kept by preference.

Results for NC(=O)c1ccc(-c2cnn3cccnc23)cc1 ?
Tg IFNy HTS: -57.4

What do the screens show for `CNc1cc(CCNC(=O)Cc2ccc3c(c2)OCCO3)nc(-c2ccncc2)n1`?
Tg IFNy HTS: -0.4

How did Cc1ccc(Cl)cc1NC(=O)C(=O)NCCc1csc(-c2cccc(F)c2)n1 do in these assays?
Tg IFNy HTS: -64.3

What do the screens show for `O=c1cc(-c2ccccc2)oc2cc(O)ccc12`?
Tg IFNy HTS: 27.9

How did CCCCC(CC)CNC(=O)CCCCCN1C(=O)c2ccccc2C1=O (centres undefined) do in these assays?
Tg IFNy HTS: 13.2

How did Cc1cc(C(=O)N2CCCC(c3ccc(Cc4ccc(Cl)cc4)cn3)C2)nc(N(C)C)n1 (centres undefined) do in these assays?
Tg IFNy HTS: -89.7*

How did CC(Nc1ncnc2ccccc12)c1ccccc1 (centres undefined) do in these assays?
Tg IFNy HTS: -93.4*

How did C=CCn1cc(-c2c(-c3ccccc3)ncn2CC(O)c2ccccc2)cn1 (centres undefined) do in these assays?
Tg IFNy HTS: -52.1

Results for O=c1cc(-c2ccc(O)cc2)oc2cc(O)cc(O)c12 ?
Tg IFNy HTS: 53.1

Results for Cc1cc(C)n(-c2ncnc3c2nnn3Cc2ccccc2Cl)n1 ?
Tg IFNy HTS: -56.0

Results for O=C(COc1ccccc1O)N1CC[C@@H](c2ccc3c(c2)OCO3)[C@H](O)C1 ?
Tg IFNy HTS: 29.8

How did COc1cccc(CC2=NOC(C(=O)N3CCC(Sc4ccc(F)cc4)CC3)C2)c1 (centres undefined) do in these assays?
Tg IFNy HTS: 11.8

What do the screens show for `c1cncc(CN(CCCN2CCOCC2)Cc2cccn2-c2ccncc2)c1`?
Tg IFNy HTS: -8.9

Results for COc1ccc(-c2nc(NCC3CCN(Cc4cccc(C)c4)CC3)c3ccccc3n2)cc1 ?
Tg IFNy HTS: -36.0

How did CCN1c2cc(C)ccc2-n2cccc2C12CCN(C(=O)Nc1cc(F)ccc1F)CC2 do in these assays?
Tg IFNy HTS: -50.7

What do the screens show for `O=S(=O)(c1ccc2c(c1)CCCC2)N1CCC2(CC1)NCCN=C2NC1CCCCCC1`?
Tg IFNy HTS: -36.6

What do the screens show for `CCN(CC)c1nc(Nc2ccc(OC)cc2)nc(Nc2ccc(OC)cc2)n1`?
Tg IFNy HTS: -97.5*

What do the screens show for `CC(C)Cc1cc(C(=O)N2CCC(C3CC(=O)c4ccccc4O3)CC2)no1` (centres undefined)?
Tg IFNy HTS: 8.4

Results for CN1CCN(C(=O)C2CNCCOC2)CC1 (centres undefined) ?
Tg IFNy HTS: -53.4

How did Cc1ccc(C)c(-c2coc(-c3ccc(NC(=O)NCc4ccc(F)cc4)cc3)n2)c1 do in these assays?
Tg IFNy HTS: 9.3

What do the screens show for `O=C(c1nc(-c2ccc(Cl)cc2)n2c1CCCCC2)N1CCC2(CC1)OCCO2`?
Tg IFNy HTS: 117.5

What do the screens show for `CCN(Cc1cc(Cl)ccc1OC)C(=O)[C@@H](N)Cc1ccccc1`?
Tg IFNy HTS: -12.5

What do the screens show for `COc1cc(NC(=O)C2CC(C)=C(C)CC2C(=O)O)cc(OC)c1` (centres undefined)?
Tg IFNy HTS: 14.9

How did CCCc1cnc(-c2cc(F)ccc2C)nc1 do in these assays?
Tg IFNy HTS: 14.3

How did COCC(=O)NCC1CCN(c2ccc(S(=O)(=O)N3CCOCC3)cc2)CC1 do in these assays?
Tg IFNy HTS: 14.0

Results for Nc1nccc(/C=C/c2c(F)cccc2Cl)n1 ?
Tg IFNy HTS: -73.9*

How did Cc1ccc(O)c(CN(Cc2cccnc2)Cc2ccc3c(c2)OCO3)n1 do in these assays?
Tg IFNy HTS: -25.1

What do the screens show for `COC(=O)c1c(NCc2ccc(C(F)(F)F)cc2)c2cc(F)ccc2[nH]c1=O`?
Tg IFNy HTS: -64.5

What do the screens show for `CC(C)(C)C1CCc2onc(C(=O)NCC(C)(C)N3CCCCC3)c2C1` (centres undefined)?
Tg IFNy HTS: -14.6

How did Cc1ccc(S(=O)(=O)Nc2ccc3c(c2)C(=O)N([C@@H](C)CO)C[C@@H](C)[C@H](CN(C)S(=O)(=O)c2cccs2)OCCCC[C@H](C)O3)cc1 do in these assays?
Tg IFNy HTS: -58.6

Results for CC(C)n1cnc2c(NCC3CC3)nc(C3CCN(C(=O)c4cccc(F)c4F)CC3)cc21 ?
Tg IFNy HTS: -38.6

What do the screens show for `O=C(c1cccc(F)c1)N1CCc2c([nH]c3ccccc23)C1c1ccc(F)cc1` (centres undefined)?
Tg IFNy HTS: 141.0

How did COc1ccc(Cl)cc1NS(=O)(=O)c1ccc2[nH]c(=O)ccc2c1 do in these assays?
Tg IFNy HTS: 33.3

How did CCc1ccc(-c2cc3c(=O)n(Cc4nc(-c5ccc(Cl)cc5)oc4C)ccn3n2)cc1 do in these assays?
Tg IFNy HTS: 54.9

What do the screens show for `O=C(O)/C=C/c1ccc(O)c(O)c1`?
Tg IFNy HTS: 7.1

Results for CC(C)(C)Cc1c(-c2ccccc2)ncn1CC1CCOCC1 ?
Tg IFNy HTS: -32.0

Results for CCOC(=O)[C@@]12CCCN(C(=O)c3cccnc3)C[C@@H]1CN(C(C)=O)C2 ?
Tg IFNy HTS: 1.7

Results for C[C@@H]1CN([C@@H](C)CO)C(=O)c2cc(NC(=O)Nc3ccc4c(c3)OCO4)ccc2O[C@@H](C)CCCCO[C@@H]1CN(C)S(=O)(=O)c1ccccc1 ?
Tg IFNy HTS: inactive

Results for CCCC(=O)N1CCc2c([nH]c3ccccc23)C1c1ccccc1 (centres undefined) ?
Tg IFNy HTS: 259.0

What do the screens show for `COc1ccc(C2(NC(=O)c3cnc(N4CCOCC4)nc3)CCCC2)cc1`?
Tg IFNy HTS: -79.7*

How did Cc1nc(-n2cnnc2)ccc1-c1cccc(Cl)c1Cl do in these assays?
Tg IFNy HTS: -84.3*

What do the screens show for `CN(Cc1nnc(-c2ccccc2)o1)C(=O)c1ccc2c(c1)nnn2C1CCCCC1`?
Tg IFNy HTS: -3.1

How did COc1ccccc1-c1ccc2c(c1)O[C@H](CN(C)CC1CCOCC1)[C@@H](C)CN([C@@H](C)CO)S2(=O)=O do in these assays?
Tg IFNy HTS: -19.2

What do the screens show for `O=C(Cn1c(=O)cc(C(=O)N2CCc3ccccc3C2)c2ccccc21)Nc1ccc(F)c(Cl)c1`?
Tg IFNy HTS: -71.9*

Results for CCCCc1cc(C)c2[nH]c(=O)cc(C)c2c1 ?
Tg IFNy HTS: -87.9*

Results for N#Cc1cccc(N2CCOCC3(CCCN(Cc4ccncc4)C3)C2)n1 (centres undefined) ?
Tg IFNy HTS: 10.5

What do the screens show for `COc1ccc(C2c3[nH]c4ccccc4c3CCN2C(=O)c2ccc3c(c2)OCO3)cc1` (centres undefined)?
Tg IFNy HTS: -80.9*

Results for COc1ccc(-c2nc(CNS(=O)(=O)c3ccc(C(C)C)cc3)c(C)o2)cc1 ?
Tg IFNy HTS: -74.7*

Results for COc1ccc(CN2CCC3(CCC(CNC(=O)c4cccnc4)O3)CC2)c2ccccc12 (centres undefined) ?
Tg IFNy HTS: 4.0

What do the screens show for `COc1ccc(S(=O)(=O)N(C)C[C@@H]2OCCCC[C@@H](C)Oc3ccc(NC(=O)Cc4ccccc4)cc3C(=O)N([C@H](C)CO)C[C@@H]2C)cc1`?
Tg IFNy HTS: 3.3

How did O=S(=O)(NCC(c1cccnc1)c1c[nH]c2ccccc12)c1ccc(Cl)c(Cl)c1 (centres undefined) do in these assays?
Tg IFNy HTS: -8.1

Results for Cc1ccc(-c2nc(C(=O)N3CCCCCC3)c3n2CCCCC3)cc1 ?
Tg IFNy HTS: -79.9*

Results for O=S(=O)(c1ccccc1)N1CCCC12CCN(Cc1cccc(F)c1)CC2 ?
Tg IFNy HTS: -1.8

What do the screens show for `CCN1c2cc(C)ccc2-n2cccc2C12CCN(C(=O)Nc1ccc(OC)cc1OC)CC2`?
Tg IFNy HTS: -72.5*

What do the screens show for `C=CCOC1CC2CC1CN2C(=O)c1cnoc1C` (centres undefined)?
Tg IFNy HTS: 4.6

How did COc1ccc2[nH]cc(CCNC(=O)c3ccc(N4CCCC4)c(S(=O)(=O)N4CCCC4)c3)c2c1 do in these assays?
Tg IFNy HTS: 7.4

Results for Cn1cc(Cn2ccnc2-c2ccc(-c3nc4ccccc4n3C)o2)cn1 ?
Tg IFNy HTS: 61.8
